# Inconclusive results are not listed. Where a call stands in place of a potency, no number is given. Active and inactive are the calls of the source. Calls come from the whole dose curve.
# Assay: Primary qHTS for inhibitors of MERS-S pseudo-typed particle cell entry (AID 1479149); note: nearly all actives have a fitted effect of over 60% in size
# Settings: MERS-S pseudotyped particle entry, luciferase; series mostly up to 57.1 µM
# Potency is the fitted concentration of half-maximal effect.
row,Compound,Potency
1,COc1ccc2cc1Oc1ccc(cc1)C[C@H]1c3c(cc4c(c3Oc3cc5c(cc3OC)CCN(C)[C@@H]5C2)OCO4)CCN1C,3.55 µM (active)
2,O=C1NC2CCCCN2C12CCN(CCCN1c3ccccc3CCc3ccc(Cl)cc31)CC2 (stereo unspecified),12.6 µM (active)
3,O=C(Oc1cccc2cccnc12)c1ccccc1,12.6 µM (active)
4,CC(C)OC(=O)C(C(=O)OC(C)C)=C1SC=CS1,inactive
5,NC(=O)C1(N2CCCCC2)CCN(CCCN2c3ccccc3CCc3ccc(Cl)cc32)CC1,12.6 µM (active)
6,COc1ccc(CCN2CCC(Nc3nc4ccccc4n3Cc3ccc(F)cc3)CC2)cc1,12.6 µM (active)
7,CCCCCCCCCCCCCCCC[N+](C)(C)CCN(Cc1ccc(OC)cc1)c1ncccn1,10 µM (active)
8,CC(C(O)c1ccccc1)N(C)CCOC(c1ccccc1)c1ccccc1 (stereo unspecified),22.4 µM (active)
9,CC(C)COCC(CN(Cc1ccccc1)c1ccccc1)N1CCCC1 (stereo unspecified),8.91 µM (active)
10,O=C1NCCN1CCN1CCC(c2cn(-c3ccc(F)cc3)c3ccc(Cl)cc23)CC1,8.91 µM (active)

# Assay: Primary qHTS for Vero E6 cytotoxicity: counterscreen for inhibitors of SARS-S pseudo-typed particle cell entry (AID 1479150)
# Settings: cell viability; series mostly up to 57.1 µM
row,Compound,Potency
1,CCC(=O)c1ccc2c(c1)N(CCCN(C)C)c1ccccc1S2,inactive
2,CCC(C)(C)c1ccc(CC(C)CN2C[C@@H](C)O[C@@H](C)C2)cc1 (stereo partly specified),inactive
3,O=c1c(-c2ccccc2)c1-c1ccccc1,inactive
4,O=c1[nH]c2ccccc2n1CCCN1CCN(C(c2ccccc2)c2ccccc2)CC1,inactive
5,O=C1NC2CCCCN2C12CCN(CCCN1c3ccccc3CCc3ccc(Cl)cc31)CC2 (stereo unspecified),inactive
6,O=C(Oc1cccc2cccnc12)c1ccccc1,5.62 µM (active)
7,O=C(CCC1CCN(Cc2ccccc2)CC1)c1ccc2c(c1)NCCCC2,inactive
8,Cc1ccc2nc(N)[nH]c(=O)c2c1Sc1ccncc1,inactive
9,CC(C)OC(=O)C(C(=O)OC(C)C)=C1SC=CS1,inactive
10,Fc1ccc(C(c2ccc(F)cc2)N2CCN(C/C=C/c3ccccc3)CC2)cc1,inactive
11,CN1CCCN(C(c2ccccc2)c2ccc(Cl)cc2)CC1 (stereo unspecified),inactive
12,CCCCOc1ccc(C(=O)CCN2CCCCC2)cc1,inactive
13,CN1CCCC(n2nc(Cc3ccc(Cl)cc3)c3ccccc3c2=O)CC1 (stereo unspecified),inactive
14,CC1=CC(=O)c2ccccc2C1=O,inactive
15,CCCCC1C(=O)N(c2ccccc2)N(c2ccc(O)cc2)C1=O (stereo unspecified),22.4 µM (active)
16,NC(N)=N/N=C/c1c(Cl)cccc1Cl,inactive
17,CCCCN(CCCC)CCC(O)c1cc2c(Cl)cc(Cl)cc2c2cc(C(F)(F)F)ccc12 (stereo unspecified),inactive
18,CC(C(O)c1ccccc1)N(C)CCOC(c1ccccc1)c1ccccc1 (stereo unspecified),inactive
19,CCN(CC)CCOc1ccc(/C(=C(\Cl)c2ccccc2)c2ccccc2)cc1,inactive
20,CC(C)COCC(CN(Cc1ccccc1)c1ccccc1)N1CCCC1 (stereo unspecified),inactive
21,COc1cc(N)c(Cl)cc1C(=O)NC1CCN(CCCOc2ccc(F)cc2)CC1OC (stereo unspecified),inactive
22,O=C(CCCN1CCC(O)(c2ccc(Br)cc2)CC1)c1ccc(F)cc1,inactive
23,CN(C(=O)CN(CCO)CC(=O)N(C)C(C)(C)Cc1ccccc1)C(C)(C)Cc1ccccc1,inactive
24,CCCN(CCC)C(=O)C(CCC(=O)OCCCN1CCN(CCOC(=O)Cc2c(C)n(C(=O)c3ccc(Cl)cc3)c3ccc(OC)cc23)CC1)NC(=O)c1ccccc1 (stereo unspecified),inactive
25,O=C(CCCN1CCN(c2ccc(F)cc2)CC1)NC1c2ccccc2CSc2ccccc21 (stereo unspecified),inactive
26,COC(=O)[C@H]1[C@H]2C[C@@H]3c4[nH]c5cc(OC)ccc5c4CCN3C[C@H]2C[C@@H](OC(=O)/C=C/c2ccc(O)c(OC)c2)[C@@H]1OC,inactive

# Assay: Confirmatory qHTS for VERO E6 Cytotoxicity Assay: Counterscreen for SARS-CoV-2 CPE Assay (AID 1508605); note: nearly all actives have a fitted effect of over 60% in size
# Settings: cell viability luminescence; series mostly up to 20 µM
row,Compound,Potency
1,CCC(=O)c1ccc2c(c1)N(CCCN(C)C)c1ccccc1S2,inactive
2,COc1ccc2cc1Oc1ccc(cc1)C[C@H]1c3c(cc4c(c3Oc3cc5c(cc3OC)CCN(C)[C@@H]5C2)OCO4)CCN1C,11.2 µM (active)
3,O=C(CCC1CCN(Cc2ccccc2)CC1)c1ccc2c(c1)NCCCC2,inactive
4,Fc1ccc(C(c2ccc(F)cc2)N2CCN(C/C=C/c3ccccc3)CC2)cc1,inactive
5,CN1CCN(CCCN2c3ccccc3Sc3ccc(S(=O)(=O)N(C)C)cc32)CC1,inactive
6,c1ccc(-c2ccc(C(c3ccccc3)n3ccnc3)cc2)cc1 (stereo unspecified),inactive
7,CC(C(O)c1ccccc1)N(C)CCOC(c1ccccc1)c1ccccc1 (stereo unspecified),inactive
8,CC(C)COCC(CN(Cc1ccccc1)c1ccccc1)N1CCCC1 (stereo unspecified),inactive
9,CCCN(CCC)C(=O)C(CCC(=O)OCCCN1CCN(CCOC(=O)Cc2c(C)n(C(=O)c3ccc(Cl)cc3)c3ccc(OC)cc23)CC1)NC(=O)c1ccccc1 (stereo unspecified),inactive
10,CCN(CC)CCOc1ccc2c(c1)C(=O)c1cc(OCCN(CC)CC)ccc1-2,11.2 µM (active)
11,COC(=O)C1=C(C)NC(C)=C(C(=O)O[C@@H]2CCCN(Cc3ccccc3)C2)[C@@H]1c1cccc([N+](=O)[O-])c1,11.2 µM (active)
12,O=C(CCCN1CCN(c2ccc(F)cc2)CC1)NC1c2ccccc2CSc2ccccc21 (stereo unspecified),inactive
13,CCN(CC)CCNc1ccc(CO)c2sc3ccccc3c(=O)c12,10 µM (active)
14,CCN(CC)CCCC(C)Nc1c2ccc(Cl)cc2nc2ccc(OC)cc12 (stereo unspecified),11.2 µM (active)
15,COC(=O)[C@H]1[C@H]2C[C@@H]3c4[nH]c5cc(OC)ccc5c4CCN3C[C@H]2C[C@@H](OC(=O)/C=C/c2ccc(O)c(OC)c2)[C@@H]1OC,inactive
